This passage reports outcome results from PubChem BioAssay (NCATS).

The structures appear in SMILES notation. Active and inactive are the calls of the source. The call rests on the fitted dose curve; in most records, active means well fitted curve in the direction sought with a large enough effect (not every such curve was filed as active); inconclusive means small, poorly fitted or top-dose-only effect, or effect the other way, or another doubt; inactive means no such curve, though single readings can be large or run the other way.

Chain of Pyruvate kinase PKM (Homo sapiens) (P14618 whole entry, looked up): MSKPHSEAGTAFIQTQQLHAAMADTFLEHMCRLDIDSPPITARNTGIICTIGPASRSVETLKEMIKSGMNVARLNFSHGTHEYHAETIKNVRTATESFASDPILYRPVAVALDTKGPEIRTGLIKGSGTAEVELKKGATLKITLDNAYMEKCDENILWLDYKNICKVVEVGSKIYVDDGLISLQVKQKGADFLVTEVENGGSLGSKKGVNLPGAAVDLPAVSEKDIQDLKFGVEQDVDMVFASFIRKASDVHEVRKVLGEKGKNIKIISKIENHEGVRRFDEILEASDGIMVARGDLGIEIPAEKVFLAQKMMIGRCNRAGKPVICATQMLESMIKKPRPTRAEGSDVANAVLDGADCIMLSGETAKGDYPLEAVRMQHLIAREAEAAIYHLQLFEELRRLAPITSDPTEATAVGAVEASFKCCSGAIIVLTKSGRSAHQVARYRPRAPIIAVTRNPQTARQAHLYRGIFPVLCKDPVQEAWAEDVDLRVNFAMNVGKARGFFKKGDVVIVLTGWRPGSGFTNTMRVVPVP

This assay deals with Pyruvate kinase PKM (Homo sapiens) (UniProt P14618). Put plainly: qHTS Assay for Activators of Human Muscle Pyruvate Kinase (AID 954). The note with it: purified human muscle pyruvate kinase, luciferase-coupled luminescence, 1 h; series mostly up to 57.5 µM. As to the method:
NIH Molecular Libraries Screening Centers Network [MLSCN]
NIH Chemical Genomics Center [NCGC]
Wael M. Rabeh, Lyudmila Nedyalkova and Hee-Wan Park [Structural Genomics Consortium, 100 College St. Toronto, Ontario, Canada]
Human pyruvate kinase muscle 2 enzyme was supplied as a highly purified (>95% pure) preparation by the Structural Genomics Consortium in Toronto (Ontario, Canada) and was assayed for its ability to generate ATP from ADP using phosphoenolpyruvate (PEP) as a substrate. ATP generation was detected in a coupled reaction by luciferase-mediated luminescence, an ATP-dependent process. Pyruvate kinase substrates, PEP and ADP, were present in the assay at Km and approximately […]-fold below Km respectively. The enzyme was assayed at an intermediate level of activity to screen for inhibitors and activators.
NCGC Assay Protocol Summary:
Three uL of substrate mix (final concentration, 50 mM imidazole pH 7.2, 50 mM KCl, 7 mM MgCl2, 0.5 mM PEP, 0.1 mM ADP, 0.01% Tween 20, 0.05% BSA) was dispensed into 1536 well plates. 23 nL of compound were delivered by a pin tool and 1 uL of enzyme mix (final concentration, 0.1 nM pyruvate kinase, 50 mM imidazole pH 7.2, 0.05% BSA) was added. Plates were incubated at room temperature for 1 hour. Two uL of detection and kinase stop mix (PKLight, Cambrex) was added, the plates centrifuged, and luminescence read by a ViewLux (Perkin Elmer) at 5 second exposure/plate. Data were normalized to the uninhibited and AC100 inhibition (no enzyme or 110 uM N-methyl-2,3-diphenyl-1,2,4-thiadiazol-5-imine; CID: 682802; LOPAC-S-4063). To monitor activation, 0.3 nM pyruvate kinase was included in one control column.
As for `CCOC(=O)[C@@]12C[C@@H]1/C(=N/O)c1ccccc1O2`, the compound was classed as inactive.

Consider `CC(C)(C)NC[C@H](O)c1ccc(O)c(CO)c1`, for which the compound was classed as inactive. Regarding `CNCC[C@H](Oc1ccccc1OC)c1ccccc1`, the result was inactive. The same measure for `CC(N)=NCCC[C@H](N)C(=O)O`: “inactive”. For `O=C(OCCN1CCCCC1)c1c[nH]c2ccccc12`, the result was inactive. The same measure for `COc1cc2nc(N3CCN(C(=O)[C@H]4CCCO4)CC3)nc(N)c2cc1OC`: “inactive”; for `COc1ccccc1NC(=O)Nc1nc(-c2cccnc2)nc2ccccc12`: “inactive”. The value for `Cc1cccc([C@@H]2CN(C)CCc3c2cc(O)c(O)c3Cl)c1` was “inactive”; that for `O=Nc1c(-c2c(O)[nH]c3ccccc23)[nH]c2ccccc12` was “inactive”; that for `C[C@@](N)(C(=O)O)c1ccc(C(=O)O)cc1` was “inactive”. For `S=C(Nc1ccccc1)Nc1nccs1`, the result was inactive.

For `CCCCCCCCCCCCCCCC(=O)O[C@H](CC(=O)O)C[N+](C)(C)C`, the compound was called inactive. The value for `N[C@]1(C(=O)O)CCc2cc(C(=O)O)ccc21` was “inactive”; that for `Fc1ccc(C(c2ccc(F)cc2)N2CCN(C/C=C\c3ccccc3)CC2)cc1` was “inactive”; that for `S=C(S)O[C@@H]1C[C@@H]2C[C@H]1[C@@H]1CCC[C@H]21` was “inactive”.

On to `CC(N)=NCCCC[C@H](N)C(=O)O`, for which the outcome was inactive. For `COCCOC(=O)C1=C(C)NC(C)=C(C(=O)OC(C)C)[C@@H]1c1cccc([N+](=O)[O-])c1`, the compound was called inactive. Regarding `Cc1cccc(/C=C\c2ccccc2)n1`, the compound was called inactive. The value for `C=C[C@H](N)CCC(=O)O` was “inactive”.

`CCCn1c(=O)c2[nH]c(-c3ccc(OCC(=O)Nc4ccc(C#N)cc4)cc3)nc2n(CCC)c1=O`: the compound was called inactive. Consider `CC#CCOC(=O)c1c(C)nc2sc3c(c2c1N)CC[C@@H](O)C3`, for which the call was inactive. The same measure for `N#CC(=C(/N)Sc1ccccc1N)/C(C#N)=C(/N)Sc1ccccc1N`: “inactive”. The same measure for `Fc1cccc(/C=N\N=C/c2cccc(F)c2)c1`: “inactive”; for `CSc1ccc2c(c1)[C@H](N1CCN(C)CC1)Cc1ccccc1S2`: “inactive”. The same measure for `CC(N)=NCc1cccc(CN)c1`: “inactive”; for `NC(N)=NN=Cc1c(Cl)cccc1Cl`: “inactive”; for `CN(C)CCCCSC(=N)N`: “inactive”. Regarding `CN1CCN2c3ccccc3Cc3ccccc3[C@@H]2C1`, the result was inactive. As for `CC[N+](CC)(CC)CC`, the compound was classed as inactive.

On to `CC[C@H](C)C(=O)O[C@H]1CCC=C2C=C[C@H](C)[C@H](CC[C@@H]3C[C@H](O)CC(=O)O3)[C@H]21`, for which the result was inactive. In the case of `O=C(Nc1cc(C(=O)Nc2ccc(S(=O)(=O)O)cc2S(=O)(=O)O)cc(C(=O)Nc2ccc(S(=O)(=O)O)cc2S(=O)(=O)O)c1)Nc1cc(C(=O)Nc2ccc(S(=O)(=O)O)cc2S(=O)(=O)O)cc(C(=O)Nc2ccc(S(=O)(=O)O)cc2S(=O)(=O)O)c1`, the compound was classed as inactive. The same measure for `C[C@@H]1C[C@@H]2[C@H]3CCC4=CC(=O)C=C[C@]4(C)[C@]3(F)[C@@H](O)C[C@@]2(C)[C@@]1(O)C(=O)CO`: “inactive”; for `NS(=O)(=O)c1cc2c(cc1Cl)N[C@@H]([C@@H]1C[C@@H]3C=C[C@H]1C3)NS2(=O)=O`: “inactive”; for `O=C(O)c1cc(=O)c2ccc(Cl)cc2[nH]1`: “inactive”. The same measure for `CC1=C(\C=C/C(C)=C/C=C\C(C)=C\C(=O)O)C(C)(C)CCC1`: “inactive”. The value for `CC(C)(C)NC[C@H](O)COc1cccc2[nH]c(=O)[nH]c12` was “inactive”; that for `C=CCN1CCc2cc(O)c(O)cc2[C@H](c2ccccc2)C1` was “inactive”; that for `CC(C)NC[C@@H](O)COc1ccc(CCOCC2CC2)cc1` was “inactive”.

For `CCOC(=O)C1=C(C)NC(C)=C(C(=O)OC)[C@H]1c1cccc([N+](=O)[O-])c1`, the result was inactive.

Regarding `COc1ccccc1N1CCN(C[C@@H](O)COc2cccc3ccccc23)CC1`, the call was inactive.
